This passage reports inhibition results from ChEMBL document CHEMBL1961873, “Compounds: GSK PKIS; Assays: Nanosyn kinase panel” (2012).

Structures are written as SMILES.

Test [1] deals with Protein kinase C gamma type (Homo sapiens) (UniProt P05129). To be noted: at 1 µM.
Test [2] concerns the target T1, Protein kinase C iota type (Homo sapiens) (UniProt P41743).
T1 sequence (whole entry): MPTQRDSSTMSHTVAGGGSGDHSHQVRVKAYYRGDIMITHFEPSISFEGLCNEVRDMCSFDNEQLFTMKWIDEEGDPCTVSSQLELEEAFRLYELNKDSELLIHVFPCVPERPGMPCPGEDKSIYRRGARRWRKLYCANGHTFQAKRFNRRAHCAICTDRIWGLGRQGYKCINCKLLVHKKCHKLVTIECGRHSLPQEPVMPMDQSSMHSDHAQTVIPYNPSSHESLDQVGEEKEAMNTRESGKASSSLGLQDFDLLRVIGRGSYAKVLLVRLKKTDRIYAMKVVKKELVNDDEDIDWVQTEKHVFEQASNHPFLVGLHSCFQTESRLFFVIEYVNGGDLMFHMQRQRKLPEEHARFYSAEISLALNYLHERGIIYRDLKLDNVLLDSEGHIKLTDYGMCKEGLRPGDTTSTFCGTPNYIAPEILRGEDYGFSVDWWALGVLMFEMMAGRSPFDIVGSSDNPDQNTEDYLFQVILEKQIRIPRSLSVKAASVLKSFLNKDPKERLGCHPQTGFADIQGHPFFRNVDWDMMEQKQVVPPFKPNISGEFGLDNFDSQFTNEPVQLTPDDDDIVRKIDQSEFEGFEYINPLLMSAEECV
To be noted: at 0.1 µM.

Test [3] concerns the target T1, Protein kinase C iota type (Homo sapiens). Conditions: at 1 µM.
The target of test [4] is Protein kinase C theta type (Homo sapiens) (UniProt Q04759). To be noted: at 0.1 µM.
For test [5] the target is unchanged. Conditions: at 1 µM.
The target of test [6] is Protein kinase C beta type (Homo sapiens) (UniProt P05771). To be noted: at 0.1 µM.
Test [7] shares this target. To be noted: at 1 µM.
For test [8], the target named is T2, Serine/threonine-protein kinase D1 (Homo sapiens) (UniProt Q15139).
T2 sequence (whole entry): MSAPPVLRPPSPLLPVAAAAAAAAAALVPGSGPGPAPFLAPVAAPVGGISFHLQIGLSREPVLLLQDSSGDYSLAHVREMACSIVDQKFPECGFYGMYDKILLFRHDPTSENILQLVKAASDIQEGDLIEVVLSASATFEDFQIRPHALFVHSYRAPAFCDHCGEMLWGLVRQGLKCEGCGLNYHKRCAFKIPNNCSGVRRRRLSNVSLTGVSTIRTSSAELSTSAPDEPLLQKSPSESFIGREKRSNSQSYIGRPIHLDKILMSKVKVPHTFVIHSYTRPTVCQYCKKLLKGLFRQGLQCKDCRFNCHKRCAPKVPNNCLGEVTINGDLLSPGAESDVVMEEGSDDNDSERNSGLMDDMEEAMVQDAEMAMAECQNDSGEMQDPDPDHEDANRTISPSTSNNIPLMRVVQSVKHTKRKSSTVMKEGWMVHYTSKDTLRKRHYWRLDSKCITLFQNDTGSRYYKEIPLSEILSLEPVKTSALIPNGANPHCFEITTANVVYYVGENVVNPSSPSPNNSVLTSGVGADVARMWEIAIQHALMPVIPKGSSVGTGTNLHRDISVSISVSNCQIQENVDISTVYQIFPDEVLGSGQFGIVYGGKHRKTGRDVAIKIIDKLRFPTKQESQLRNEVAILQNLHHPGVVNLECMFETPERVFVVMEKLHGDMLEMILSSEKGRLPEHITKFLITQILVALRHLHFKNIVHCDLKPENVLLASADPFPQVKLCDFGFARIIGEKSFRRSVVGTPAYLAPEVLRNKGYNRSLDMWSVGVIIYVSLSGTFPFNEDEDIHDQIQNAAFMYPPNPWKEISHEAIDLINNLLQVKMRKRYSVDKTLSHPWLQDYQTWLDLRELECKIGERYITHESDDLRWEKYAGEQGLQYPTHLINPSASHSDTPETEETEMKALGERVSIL
Conditions: at 0.1 µM.

The target in test [9] is T2, Serine/threonine-protein kinase D1 (Homo sapiens). Conditions: at 1 µM.
In test [10] the target is T3, Serine/threonine-protein kinase D2 (Homo sapiens) (UniProt Q9BZL6).
T3 sequence (whole entry): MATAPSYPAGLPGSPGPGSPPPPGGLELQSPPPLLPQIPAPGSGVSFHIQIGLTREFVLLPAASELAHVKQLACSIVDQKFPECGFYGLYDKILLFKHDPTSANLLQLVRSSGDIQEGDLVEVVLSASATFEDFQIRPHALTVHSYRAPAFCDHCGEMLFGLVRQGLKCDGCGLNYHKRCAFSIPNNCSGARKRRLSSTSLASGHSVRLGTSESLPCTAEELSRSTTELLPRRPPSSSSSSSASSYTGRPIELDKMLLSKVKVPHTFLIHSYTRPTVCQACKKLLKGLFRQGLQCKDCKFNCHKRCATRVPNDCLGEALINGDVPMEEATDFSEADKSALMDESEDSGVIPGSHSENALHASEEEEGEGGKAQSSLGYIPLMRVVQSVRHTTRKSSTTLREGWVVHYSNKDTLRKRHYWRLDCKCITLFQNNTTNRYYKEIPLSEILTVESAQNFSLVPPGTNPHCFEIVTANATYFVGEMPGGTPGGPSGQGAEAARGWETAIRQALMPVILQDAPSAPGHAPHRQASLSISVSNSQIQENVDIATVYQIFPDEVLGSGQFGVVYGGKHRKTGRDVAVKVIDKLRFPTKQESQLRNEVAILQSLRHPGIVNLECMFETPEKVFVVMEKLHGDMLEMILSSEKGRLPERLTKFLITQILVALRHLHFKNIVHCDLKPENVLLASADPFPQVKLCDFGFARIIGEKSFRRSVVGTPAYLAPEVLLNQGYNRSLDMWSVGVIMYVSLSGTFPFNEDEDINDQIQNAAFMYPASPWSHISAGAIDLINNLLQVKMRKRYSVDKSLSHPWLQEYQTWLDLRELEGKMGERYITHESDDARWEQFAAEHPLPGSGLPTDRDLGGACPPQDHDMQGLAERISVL
Conditions: at 0.1 µM.

Test [11] concerns the target T3, Serine/threonine-protein kinase D2 (Homo sapiens). To be noted: at 1 µM.
The target of test [12] is T4, Serine/threonine-protein kinase D3 (Homo sapiens) (UniProt O94806).
T4 sequence (whole entry): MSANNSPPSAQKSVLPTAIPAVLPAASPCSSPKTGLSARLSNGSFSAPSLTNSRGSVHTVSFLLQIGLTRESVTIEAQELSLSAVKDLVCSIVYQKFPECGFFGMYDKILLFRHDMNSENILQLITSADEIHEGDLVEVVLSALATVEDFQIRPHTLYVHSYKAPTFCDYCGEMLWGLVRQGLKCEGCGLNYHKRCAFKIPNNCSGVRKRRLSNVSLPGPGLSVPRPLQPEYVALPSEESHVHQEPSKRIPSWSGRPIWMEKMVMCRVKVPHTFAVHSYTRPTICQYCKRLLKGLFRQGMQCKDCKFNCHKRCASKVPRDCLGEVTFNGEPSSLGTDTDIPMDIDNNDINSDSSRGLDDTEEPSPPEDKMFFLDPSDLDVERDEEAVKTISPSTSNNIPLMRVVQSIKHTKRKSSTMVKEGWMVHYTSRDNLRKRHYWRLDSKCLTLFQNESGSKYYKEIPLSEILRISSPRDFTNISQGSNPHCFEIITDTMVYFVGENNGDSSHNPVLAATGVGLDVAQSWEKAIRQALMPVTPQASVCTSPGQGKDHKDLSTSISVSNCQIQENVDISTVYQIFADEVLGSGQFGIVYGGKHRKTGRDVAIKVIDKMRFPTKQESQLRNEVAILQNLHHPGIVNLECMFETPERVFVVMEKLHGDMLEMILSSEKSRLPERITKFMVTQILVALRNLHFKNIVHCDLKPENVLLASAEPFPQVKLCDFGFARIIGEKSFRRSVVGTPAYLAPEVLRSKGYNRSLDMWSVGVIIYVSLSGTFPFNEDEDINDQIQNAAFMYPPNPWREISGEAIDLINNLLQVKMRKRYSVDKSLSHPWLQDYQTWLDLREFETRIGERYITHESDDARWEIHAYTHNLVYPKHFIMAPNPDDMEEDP
To be noted: at 0.1 µM.

For test [13], the target named is T4, Serine/threonine-protein kinase D3 (Homo sapiens). Conditions: at 1 µM.
Test [14] concerns the target T5, cGMP-dependent protein kinase 1 (Homo sapiens) (UniProt Q13976).
T5 sequence (whole entry): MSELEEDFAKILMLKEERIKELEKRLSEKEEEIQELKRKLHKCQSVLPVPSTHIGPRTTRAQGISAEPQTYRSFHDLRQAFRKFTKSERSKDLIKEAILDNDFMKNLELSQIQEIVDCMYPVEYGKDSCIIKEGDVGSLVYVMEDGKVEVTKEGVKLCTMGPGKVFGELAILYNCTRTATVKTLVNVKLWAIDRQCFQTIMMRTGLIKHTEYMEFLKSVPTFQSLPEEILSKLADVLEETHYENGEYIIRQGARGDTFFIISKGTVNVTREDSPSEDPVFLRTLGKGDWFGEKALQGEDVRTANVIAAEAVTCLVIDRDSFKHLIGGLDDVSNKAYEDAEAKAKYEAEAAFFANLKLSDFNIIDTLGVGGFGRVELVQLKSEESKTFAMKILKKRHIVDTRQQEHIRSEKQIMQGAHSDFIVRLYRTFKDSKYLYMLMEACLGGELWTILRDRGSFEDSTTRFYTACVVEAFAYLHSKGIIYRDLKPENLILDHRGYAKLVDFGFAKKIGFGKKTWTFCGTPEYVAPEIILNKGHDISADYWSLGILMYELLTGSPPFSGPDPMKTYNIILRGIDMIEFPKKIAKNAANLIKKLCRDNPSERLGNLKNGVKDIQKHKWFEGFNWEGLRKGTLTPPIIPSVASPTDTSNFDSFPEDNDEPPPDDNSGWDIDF
To be noted: at 0.1 µM.

Test [15] deals with T5, cGMP-dependent protein kinase 1 (Homo sapiens). To be noted: at 1 µM.
For test [16], the target named is T6, cGMP-dependent protein kinase 2 (Homo sapiens) (UniProt Q13237).
T6 sequence (whole entry): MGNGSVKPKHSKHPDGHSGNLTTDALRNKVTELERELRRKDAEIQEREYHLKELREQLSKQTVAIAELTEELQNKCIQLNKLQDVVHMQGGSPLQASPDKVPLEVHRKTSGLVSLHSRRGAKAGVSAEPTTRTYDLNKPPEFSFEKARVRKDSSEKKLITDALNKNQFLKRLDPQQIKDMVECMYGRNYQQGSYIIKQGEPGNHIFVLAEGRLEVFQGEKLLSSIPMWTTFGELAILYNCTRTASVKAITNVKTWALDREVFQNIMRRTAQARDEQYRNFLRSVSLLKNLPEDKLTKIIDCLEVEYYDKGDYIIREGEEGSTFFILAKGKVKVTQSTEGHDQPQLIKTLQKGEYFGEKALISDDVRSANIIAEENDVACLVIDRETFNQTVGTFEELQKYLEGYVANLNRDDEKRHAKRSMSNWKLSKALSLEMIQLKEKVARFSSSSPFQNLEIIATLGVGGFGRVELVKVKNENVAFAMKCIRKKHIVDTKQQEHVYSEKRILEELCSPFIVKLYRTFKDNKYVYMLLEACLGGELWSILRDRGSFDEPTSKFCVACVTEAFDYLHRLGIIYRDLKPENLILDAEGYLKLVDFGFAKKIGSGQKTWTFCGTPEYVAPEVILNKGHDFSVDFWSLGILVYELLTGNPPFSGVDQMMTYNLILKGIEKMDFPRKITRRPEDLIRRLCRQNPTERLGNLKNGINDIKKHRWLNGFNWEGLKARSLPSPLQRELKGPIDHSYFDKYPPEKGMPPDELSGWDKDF
To be noted: at 0.1 µM.

In test [17] the target is T6, cGMP-dependent protein kinase 2 (Homo sapiens). To be noted: at 1 µM.
Test [18] deals with T7, cAMP-dependent protein kinase catalytic subunit PRKX (Homo sapiens) (UniProt P51817).
T7 sequence (whole entry): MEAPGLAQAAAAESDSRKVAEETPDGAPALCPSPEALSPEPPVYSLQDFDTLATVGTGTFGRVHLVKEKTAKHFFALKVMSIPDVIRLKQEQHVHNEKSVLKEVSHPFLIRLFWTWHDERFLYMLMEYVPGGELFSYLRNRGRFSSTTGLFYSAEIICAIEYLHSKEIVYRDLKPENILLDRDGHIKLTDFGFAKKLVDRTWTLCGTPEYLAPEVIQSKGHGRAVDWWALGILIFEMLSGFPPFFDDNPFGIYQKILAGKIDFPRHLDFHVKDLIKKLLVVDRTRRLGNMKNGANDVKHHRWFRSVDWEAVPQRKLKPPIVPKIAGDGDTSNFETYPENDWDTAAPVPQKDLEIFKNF
To be noted: at 0.1 µM.

For test [19], the target named is T7, cAMP-dependent protein kinase catalytic subunit PRKX (Homo sapiens). Conditions: at 1 µM.
Test [20] has as its target Rho-associated protein kinase 1 (Homo sapiens) (UniProt Q13464). Conditions: at 0.1 µM.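 Also: values are mean percent inhibition of ROCK1.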

Protein kinase C beta type (Homo sapiens), sequence (P05771 2-671 limits assumed): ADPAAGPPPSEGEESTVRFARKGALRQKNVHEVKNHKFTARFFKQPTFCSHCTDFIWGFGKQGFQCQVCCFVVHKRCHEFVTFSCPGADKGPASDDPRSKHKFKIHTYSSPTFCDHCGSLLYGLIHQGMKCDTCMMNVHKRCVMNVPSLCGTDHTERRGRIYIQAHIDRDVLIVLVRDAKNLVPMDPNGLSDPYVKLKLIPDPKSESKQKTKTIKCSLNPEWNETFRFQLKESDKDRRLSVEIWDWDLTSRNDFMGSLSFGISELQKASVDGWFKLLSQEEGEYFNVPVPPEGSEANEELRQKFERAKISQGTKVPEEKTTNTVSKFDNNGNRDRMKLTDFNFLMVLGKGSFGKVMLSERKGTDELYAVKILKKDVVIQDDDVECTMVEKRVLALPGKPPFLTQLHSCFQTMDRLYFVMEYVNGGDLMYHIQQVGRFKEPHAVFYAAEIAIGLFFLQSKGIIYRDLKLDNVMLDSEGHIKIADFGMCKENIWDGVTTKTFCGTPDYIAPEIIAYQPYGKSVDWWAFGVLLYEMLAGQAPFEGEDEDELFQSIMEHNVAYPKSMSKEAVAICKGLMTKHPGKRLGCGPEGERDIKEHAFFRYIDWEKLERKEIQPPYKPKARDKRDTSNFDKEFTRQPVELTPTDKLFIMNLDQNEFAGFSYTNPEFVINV
Protein kinase C theta type (Homo sapiens), sequence (Q04759 whole entry, looked up): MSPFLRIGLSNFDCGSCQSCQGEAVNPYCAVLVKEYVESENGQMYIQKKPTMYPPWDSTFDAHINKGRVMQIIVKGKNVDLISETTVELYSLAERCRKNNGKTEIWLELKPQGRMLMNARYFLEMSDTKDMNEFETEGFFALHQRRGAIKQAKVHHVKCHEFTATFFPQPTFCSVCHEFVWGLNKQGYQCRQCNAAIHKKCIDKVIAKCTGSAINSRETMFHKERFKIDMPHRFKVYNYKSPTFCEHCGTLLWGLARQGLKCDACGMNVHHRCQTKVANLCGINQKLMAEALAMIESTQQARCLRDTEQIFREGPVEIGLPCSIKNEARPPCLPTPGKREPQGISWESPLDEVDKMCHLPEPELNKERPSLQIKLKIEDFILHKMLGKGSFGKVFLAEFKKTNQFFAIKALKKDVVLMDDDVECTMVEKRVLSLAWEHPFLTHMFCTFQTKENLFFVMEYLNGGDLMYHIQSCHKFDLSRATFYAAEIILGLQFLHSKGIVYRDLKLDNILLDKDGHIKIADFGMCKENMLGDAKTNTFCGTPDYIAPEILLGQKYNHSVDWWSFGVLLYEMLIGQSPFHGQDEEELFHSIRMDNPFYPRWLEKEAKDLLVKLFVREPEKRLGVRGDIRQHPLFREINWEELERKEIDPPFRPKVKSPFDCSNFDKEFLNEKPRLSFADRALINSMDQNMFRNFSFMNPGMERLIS
Rho-associated protein kinase 1 (Homo sapiens), sequence (Q13464 2-1354 limits assumed): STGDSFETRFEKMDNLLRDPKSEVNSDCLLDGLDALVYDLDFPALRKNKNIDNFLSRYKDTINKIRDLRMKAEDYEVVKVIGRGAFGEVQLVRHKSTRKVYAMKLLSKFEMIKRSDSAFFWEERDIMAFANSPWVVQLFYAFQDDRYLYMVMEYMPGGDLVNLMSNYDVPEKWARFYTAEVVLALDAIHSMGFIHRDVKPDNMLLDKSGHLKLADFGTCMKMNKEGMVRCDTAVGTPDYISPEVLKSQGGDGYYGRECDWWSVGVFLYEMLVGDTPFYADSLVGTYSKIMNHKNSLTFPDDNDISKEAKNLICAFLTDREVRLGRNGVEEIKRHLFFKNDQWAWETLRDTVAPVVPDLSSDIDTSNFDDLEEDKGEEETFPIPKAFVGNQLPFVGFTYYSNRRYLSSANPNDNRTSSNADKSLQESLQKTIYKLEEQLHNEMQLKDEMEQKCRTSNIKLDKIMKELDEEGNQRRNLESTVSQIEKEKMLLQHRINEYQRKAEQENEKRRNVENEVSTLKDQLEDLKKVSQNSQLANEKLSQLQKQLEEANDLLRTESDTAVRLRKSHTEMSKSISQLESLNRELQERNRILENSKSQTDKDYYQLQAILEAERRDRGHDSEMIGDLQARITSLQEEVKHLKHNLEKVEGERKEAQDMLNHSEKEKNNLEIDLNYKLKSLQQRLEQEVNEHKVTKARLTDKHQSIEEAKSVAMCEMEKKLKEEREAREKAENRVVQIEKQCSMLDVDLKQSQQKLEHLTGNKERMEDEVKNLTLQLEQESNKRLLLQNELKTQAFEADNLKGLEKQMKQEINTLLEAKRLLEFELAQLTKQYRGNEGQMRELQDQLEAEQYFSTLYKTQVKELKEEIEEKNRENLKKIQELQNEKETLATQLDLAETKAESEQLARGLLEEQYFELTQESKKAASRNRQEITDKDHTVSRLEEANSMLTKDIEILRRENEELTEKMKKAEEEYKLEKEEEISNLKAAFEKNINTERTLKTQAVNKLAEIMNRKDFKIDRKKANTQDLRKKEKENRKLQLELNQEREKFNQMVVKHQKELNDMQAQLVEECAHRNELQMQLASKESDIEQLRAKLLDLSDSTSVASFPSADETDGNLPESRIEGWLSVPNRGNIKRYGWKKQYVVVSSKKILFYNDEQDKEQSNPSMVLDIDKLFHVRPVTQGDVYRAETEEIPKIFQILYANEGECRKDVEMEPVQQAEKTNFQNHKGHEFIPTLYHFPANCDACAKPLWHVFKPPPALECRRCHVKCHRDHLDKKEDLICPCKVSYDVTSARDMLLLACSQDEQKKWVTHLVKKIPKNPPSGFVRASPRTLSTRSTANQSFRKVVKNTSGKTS

On to `O=C(Nc1n[nH]c2cc(-c3cc(F)ccc3F)ccc12)C1CC1`, for which the inhibition (in general, the relative decrease from the control value, in per cent) is 1.94% in test [1]; -0.39% in [2]; 2.69% in test [3]; 1.32% in test [4]; 1.51% in [5]; 1.71% in test [6]. Moreover, the inhibition stood at 4.18% in [7]; 2.95% in test [8]; 3.73% in [9]; 3.73% in test [10]; 4.95% in test [11]; 3.61% in test [12]. Also, the inhibition worked out at 3.98% in test [13]; 3.55% in test [14]; 4.78% in test [15]; 2.47% in test [16]; 5.6% in test [17]; 1.14% in test [18]. Besides, the values for the inhibition in test [19] and in [20] were 1.88% and -0.49%, respectively.

Take `COc1cccc(-n2cnc3c(N/N=C/c4ccncc4)ncnc32)c1`: the inhibition in test [1] was 3.14%; in [2] it was 0.58%; in test [3] it was -0.97%; in test [4], 0.62%; in [5], 4.42%; in test [6], 2.34%. Further, the inhibition is 2.1% in test [7]; -2.1% in test [8]; -5.45% in test [9]; -4.34% in [10]; -5.5% in [11]; -3.34% in test [12]. For the same compound, the inhibition was -4.97% in [13]; 0.67% in [14]; 3.77% in [15]; 3.29% in test [16]; 4.98% in [17]; 1.92% in [18]. The figures for the inhibition in test [19] and in test [20] were 5.16% and 0.59%, respectively.
